FLuc modulator: counter-screen for miR-21 project: firefly luciferase inhibitors or activators | purified FLuc, Km substrates, luminescence inhibition | P08659 | 6.9% of 360,000 active | AID 588342 | Potency, µM (highest dose often 57.5 µM), for the others: top-dose activity change, negative = inhibition, actives largely listed as inhibitors;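 note: plate controls were vehicle for no effect and reference inhibitor for full effect; nearly all actives have a fitted effect of over 55% in size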
Target sequence (P08659 whole entry, looked up): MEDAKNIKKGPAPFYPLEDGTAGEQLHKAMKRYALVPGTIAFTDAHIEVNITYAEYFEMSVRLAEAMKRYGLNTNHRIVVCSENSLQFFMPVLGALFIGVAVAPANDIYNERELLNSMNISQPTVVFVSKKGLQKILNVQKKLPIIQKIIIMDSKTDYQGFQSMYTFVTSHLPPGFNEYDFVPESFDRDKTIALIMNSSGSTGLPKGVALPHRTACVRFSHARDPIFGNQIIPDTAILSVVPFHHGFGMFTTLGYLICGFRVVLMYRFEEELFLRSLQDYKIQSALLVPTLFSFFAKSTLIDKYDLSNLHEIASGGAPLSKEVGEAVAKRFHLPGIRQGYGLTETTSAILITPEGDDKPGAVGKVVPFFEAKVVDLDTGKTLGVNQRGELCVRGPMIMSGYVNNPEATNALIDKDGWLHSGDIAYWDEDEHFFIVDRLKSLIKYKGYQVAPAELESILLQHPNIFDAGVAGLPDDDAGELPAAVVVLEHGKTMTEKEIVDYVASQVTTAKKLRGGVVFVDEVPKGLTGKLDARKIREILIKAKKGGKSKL
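Purified P. pyralis luciferase, 10 nM final, with Km-level 10 uM D-luciferin and 10 uM ATP in 50 mM Tris acetate pH 7.5, 10 mM Mg acetate, 0.01% Tween-20, 0.05% BSA; 6-point qHTS titration about 60 µM downward; luminescence read.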
NPC1 promoter act: activators of NPC1 promoter | Huh7 NPC1 promoter luciferase reporter, 24 h | Potency, µM (series often up to 9.22 µM), without a hit: at the top dose activation, actives largely listed as activators | 2.4% of 320,000 active | AID 485313; note: % of control where 0% means no effect; nearly all actives have a fitted effect of over 60% in size
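Cells: Huh7 expressing luciferase under the NPC1 promoter, 1500/well. Seeded 2 h, compound added, incubated 24 h at 37 °C. Luciferase reagent, 10 min ambient, then luminescence.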
ELG1 genotox: inducers of genotoxicity in HEK293T ELG1-luciferase cells | 1.3% of 330,000 active | HEK293T ELG1-luciferase reporter, luminescence, 16 h | Potency, µM (doses to about 46 µM), for the others: at the highest dose activity change, positive = activation, most hits filed as activators; note: % of control where 0% means no effect; nearly all actives have a fitted effect of over 60% in size
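HEK293T cells expressing luciferase-tagged ELG1 were exposed to compound or DMSO vehicle for 16 hr at 37 °C and 5% CO2. Luciferase activity was then measured with ONE-Glo after 30 min at room temperature.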
Rab9 prom act: activators of Rab9 promoter | Huh7 Rab9 promoter-luciferase reporter, luminescence, 24 h | 2.8% of 320,000 active | Potency, µM (top dose mostly 9.22 µM), for the others: at the top dose activation, negative = inhibition, hits mostly activators | AID 485297; note: % of control where 0% means no effect; nearly all actives have a fitted effect of over 60% in size
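Luciferase signal after 10 min detection reagent at ambient indicates Rab9 promoter upregulation; stably transfected Huh7 cells were treated 24 h with compound in DMSO at 37 °C, 5% CO2.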
SMN2 splice enh: increases expression of the SMN2 splice variant. Potency, µM (series often up to 46.1 µM), for inactives: at the top dose activity change, positive = activation, usual class: activators. HEK293 SMN2-luciferase splicing reporter, luminescence, 30-36 h. 2.8% of 210,000 active; note: % of control where 0% means no effect; nearly all actives have a fitted effect of over 55% in size
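HEK293 cells carry an SMN2 […]–luciferase reporter in which exon 7 inclusion puts luciferase in frame. Cells were plated 10-12 h before compound addition, then incubated 30-36 h at 37C. ONE-Glo luminescence was read; sodium butyrate at 4.5 mM final served as control.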
Luc counter: counter-screen: inhibitors of Kinase-Glo firefly luciferase; 0.28% of 200,000 active; Potency, µM (top dose mostly 38.3 µM), without a hit: at the highest dose activity change, negative = inhibition, hits mostly inhibitors; Kinase-Glo luciferase, ATP luminescence, 8 min; Q27757; note: % is set by controls: 0 for no effect and ±100 for the full control effect; nearly all actives have a fitted effect of over 60% in size
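Substrate mix (final 50 mM imidazole pH 7.2, 50 mM KCl, 7 mM MgCl2, 10 uM ATP, 0.01% Tween 20, 0.05% BSA) plus pin-tool compound, then Kinase-Glo detection mix; 8 min ambient, luminescence read.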
The depositor's hits bear a star; ? = inconclusive; / = not tested or not shown; [ ] = another dose, or the depositor's remark. A selection: hits, their analogues and other compounds. The true share with any hit is near 7.5%. Calls come from the whole dose curve; as a rule, active = well fitted curve in the direction sought with a large enough effect; inconclusive = small, poorly fitted or top-dose-only effect, or another doubt; inactive = no such curve, though single readings can be large; an effect the other way counts as inactive or inconclusive. Potency is the fitted concentration of half-maximal effect.

SMILES	FLuc modulator	NPC1 promoter act	ELG1 genotox	Rab9 prom act	SMN2 splice enh	Luc counter
Cc1nc(NC(=O)C2CC2)sc1C(=O)Nc1ccccc1	-15%	1%	3%	4%	/	/
COc1cc2[nH]c(=O)n3nc(-c4ccccc4)nc3c2cc1OC	-13%	-8%	-5%	-2%	-1%	-1%
CC(C)Cn1nc(NC(=O)c2cccs2)c2cc3ccccc3nc21	?	-4%	-8%	-1%	/	/
O=C(CCS(=O)(=O)c1ccccc1)Nc1ccc2c(c1)OCO2	27µM*	?	?	?	/	-1%
COc1cccc(/C=N/Nc2nc3ccccc3n3cnnc23)c1	-6%	-1%	-1%	-7%	-6%	-2%
CC(C)NC(=O)C1CCN(C(=O)N2CCOc3ccc(Cl)cc32)CC1	-7%	/	/	/	/	/
O=C(/C=C/c1ccc(-c2ccccc2[N+](=O)[O-])o1)c1ccc(F)cc1	13µM*	4%	0%	14%	-4%	-3%
O=C(O)c1ccc(/C=N/Nc2ccc(C(F)(F)F)cn2)cc1	4.8µM*	0.4µM*	?	?	13µM*	-1%
O=C(Nc1ccc2c(c1)OCO2)c1cccc(F)c1	12µM*	/	/	/	?	-24%
Cc1ccc(N2C(=O)c3ccccc3C2Nc2ccccc2F)nc1 (stereo unspecified)	0%	-5%	2%	20%	-5%	-5%
COc1ccc(N2C(S)=C(C#N)C(=O)NC2c2ccc(OC)c(OC)c2)cc1 (stereo unspecified)	?	-7%	6%	-5%	/	0%
CCCCOc1cccc(C(=O)N(Cc2ccc(N(C)C)cc2)C2CCS(=O)(=O)C2)c1 (stereo unspecified)	-6%	/	/	/	-15%	/
COc1ccc2c(c1)CC/C(=C/c1cc(OC)c(OC)c(OC)c1)C2=O	-16%	4%	-12%	1%	-58%	3%
CN(C)C(=O)CSc1nnc(C23CC4CC(CC(C4)C2)C3)o1	?	?	9.2µM*	3.2µM*	?	0%
COC(=O)c1ccccc1O	/	/	/	/	2%	/
C/C(=N/NC(=O)c1ccc2c(c1)OCO2)c1ccc(NC(=O)c2ccc(F)cc2)cc1	-7%	16%	15µM*	23%	/	/
Cc1cccc(-c2nnc(-c3cccc(NC(=O)Cc4cccs4)c3)o2)c1	12µM*	2%	0%	-2%	27%	7%
CCOC(=O)N1CCN(C(=O)CNC(=O)c2nn(-c3ccc(OC)c(OC)c3)c(=O)c3ccccc23)CC1	6.7µM*	0%	-11%	12%	/	/
Cc1ccccc1C1c2[nH]c3ccccc3c2CCN1Cc1cccn1-c1ncccn1 (stereo unspecified)	6%	1%	-10%	-2%	/	/
COc1ccc2cc(C(=O)CS(=O)(=O)c3ccccc3)c(=O)oc2c1	0.95µM*	-11%	?	0%	/	/
Cc1ccc(CNC2CCCCC2)s1	1%	-5%	-5%	-2%	/	/
COc1ccc(NC(=O)Nc2ccc3c(c2)CC(=O)N([C@H](C)CO)C[C@H](C)[C@H](CN(C)Cc2ccc(C(=O)O)cc2)O3)cc1	/	/	2%	/	/	/
C/C=C1\CC2C=CC1C2 (stereo unspecified)	/	/	/	/	-5%	/
Cc1cc(=O)oc2cc(NC(=O)c3ccc(OC(F)F)cc3)ccc12	-14%	?	4.5µM*	?	/	/
O=C(N/N=C/c1ccncc1)c1cc([N+](=O)[O-])cc([N+](=O)[O-])c1O	27µM*	-4%	3%	-10%	11%	1%
COc1cc(C(=O)N=c2sc3ccccc3n2C)cc(OC)c1OC	?	12%	5%	?	-27%	1%
CCOC(=O)N1CCN(C2CCCN(C(=O)c3ccccc3N(C)C)C2)CC1 (stereo unspecified)	3%	3%	3%	11%	/	/
CC(C)CCNC(=O)Nc1cc(C(=O)NCc2cccc(F)c2)ccc1N1CCCC1	-1%	/	/	/	/	/

Screens: PubChem, National Center for Advancing Translational Sciences (NCATS)
